The source made the active and inactive calls. Rule for the calls: active = hit-call score of the fitted dose curve at least 0.9, where 1 is the maximum; inactive = score below 0.9.
Columns and labels:
[1] = read-out: Vascular cell adhesion molecule 1 (VCAM1), VCAM1 (gene 7412); assay: BSK_4H_VCAM1: BioMAP Diversity Plus: 4H Assay for Vascular cell adhesion molecule 1 (VCAM1) Biomarker Activity (AID 2283033); conditions: primary human endothelial cells (HUVEC); actives raise or lower the signal
How it was run: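 Primary human umbilical vein endothelial cells, 4H stimulation system, treated for 24 h; cell-surface VCAM-1 quantified by ELISA. Bidirectional fitting against DMSO; cytotoxicity tracked by SRB total-protein staining in parallel cultures.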

[2] = read-out: Interferon-gamma inducible Protein 10 (IP10), CXCL10 (gene 3627); assay: BSK_BE3C_IP10: BioMAP Diversity Plus: BE3C Assay for Interferon-gamma inducible Protein 10 (IP10) Biomarker Activity (AID 2283034); conditions: primary human bronchial epithelial cells; actives raise or lower the signal
How it was run: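 Primary human bronchial epithelial cells, with IP-10 measured by ELISA 24 hours after chemical dosing. Bidirectional fit against DMSO; cytotoxicity checked by SRB total protein staining in parallel cultures.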

[3] = read-out: Monokine induced gamma interferon (MIG), CXCL9 (gene 4283); assay: BSK_BE3C_MIG: BioMAP Diversity Plus: BE3C Assay for Monokine induced gamma interferon (MIG) Biomarker Activity (AID 2283035); conditions: primary human bronchial epithelial cells; actives raise or lower the signal;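 for outcome: MIG protein measured by ELISA in BE3C cultures after 24 h of dosing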
How it was run: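 ELISA read-out of MIG in human lung bronchial epithelial primary cultures, 24 h post-dosing. Bidirectional curve fit vs DMSO baseline.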

[4] = read-out: Transforming growth factor beta 1 (TGFb1), TGFB1 (gene 7040); assay: BSK_BE3C_TGFb1: BioMAP Diversity Plus: BE3C Assay for Transforming growth factor beta 1 (TGFb1) Biomarker Activity (AID 2283036); conditions: primary human bronchial epithelial cells; actives raise or lower the signal
How it was run: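 Primary human bronchial epithelial cells dosed with chemical; TGF-b1 measured by ELISA 24 h after dosing. Bidirectional curve fitting against DMSO negative control; SRB total-protein staining in parallel cultures gauged cytotoxicity.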

[5] = read-out: Plasminogen activator inhibitor-1 (PAI1), SERPINE1 (gene 5054); assay: BSK_BE3C_PAI1: BioMAP Diversity Plus: BE3C Assay for Plasminogen activator inhibitor-1 (PAI1) Biomarker Activity (AID 2283037); conditions: primary human bronchial epithelial cells; actives raise or lower the signal
How it was run: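 Primary human bronchial epithelial cells (BE3C system) exposed 24 h; PAI-1 quantified by ELISA. Parallel sulforhodamine B staining of total protein flags cytotoxicity. Bidirectional fit versus DMSO.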

[6] = read-out: urokinase plasminogen activator (uPA), PLAU (gene 5328); assay: BSK_BE3C_uPA: BioMAP Diversity Plus: BE3C Assay for urokinase plasminogen activator (uPA) Biomarker Activity (AID 2283038); conditions: primary human bronchial epithelial cells; actives raise or lower the signal;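 for outcome: uPA protein level quantified by ELISA in cell cultures; uPA read one day after compound addition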
How it was run: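 Using confluent primary human lung bronchial epithelial cultures, we dosed chemicals, waited 24 h, then ran a uPA ELISA, fitting bidirectionally against DMSO.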

[7] = read-out: Urokinase-type plasminogen activator receptor (uPAR), PLAUR (gene 5329); assay: BSK_BE3C_uPAR: BioMAP Diversity Plus: BE3C Assay for Urokinase-type plasminogen activator receptor (uPAR) Biomarker Activity (AID 2283039); conditions: primary human bronchial epithelial cells; actives raise or lower the signal;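 for outcome: uPAR protein level measured by ELISA on the cells; cells exposed to compound for one day before measurement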
How it was run: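 Primary human bronchial epithelial cells dosed for 24 h; uPAR quantified by ELISA with bidirectional fitting against DMSO. Overt cytotoxicity assessed in parallel cultures by SRB total-protein staining (0.1% SRB, 560 nm).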

[8] = read-out: Interleukin-6 (IL6), IL6 (gene 3569); assay: BSK_CASM3C_IL6: BioMAP Diversity Plus: CASM3C Assay for Interleukin-6 (IL6) Biomarker Activity for (AID 2283040); conditions: primary human coronary artery smooth muscle cells; actives raise or lower the signal
[9] = read-out: Tissue plasminogen activator (tPA), PLAT (gene 5327); assay: BSK_BE3C_tPA: BioMAP Diversity Plus: BE3C Assay for Tissue plasminogen activator (tPA) Biomarker Activity (AID 2283041); conditions: primary human bronchial epithelial cells; actives raise or lower the signal;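 for outcome: tPA level quantified by ELISA one day after compound addition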
How it was run: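 Primary human bronchial epithelial cells in the BE3C system, exposed to compound for 24 h. tPA was quantified by ELISA; DMSO served as baseline, with gain or loss of signal fitted. Cytotoxicity checked in parallel cultures by SRB total-protein staining.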

[10] = read-out: Interleukin-8 (IL8), CXCL8 (gene 3576); assay: BSK_CASM3C_IL8: BioMAP Diversity Plus: CASM3C Assay for Interleukin-8 (IL8) Biomarker Activity (AID 2283042); conditions: primary human coronary artery smooth muscle cells; actives raise or lower the signal;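 note: IL-8 protein level quantified by ELISA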

SMILES | outcome [1] | outcome [2] | outcome [3] | outcome [4] | outcome [5] | outcome [6] | AC50 [7] | outcome [8] | outcome [9] | outcome [10] | outcome [7] | AC50 [9] | AC50 [1] | AC50 [2] | AC50 [3] | AC50 [4] | AC50 [5] | AC50 [6] | AC50 [8] | AC50 [10]
CCCCCc1ccc(N)cc1 | inactive | inactive | inactive | inactive | inactive | inactive | 5.56 µM (active) | inactive | inactive | inactive | – | – | – | – | – | – | – | – | – | –
O=C(O)Cn1c(=O)n(Cc2ccc(Br)cc2F)c(=O)c2ccc(Cl)cc21 | inactive | inactive | inactive | inactive | inactive | inactive | – | inactive | – | inactive | inactive | 11.5 µM (active) | – | – | – | – | – | – | – | –
CN(C[C@@H](CC[N+]12CCC(C3CCCCC3)(CC1)CC2)c1ccc(Cl)c(Cl)c1)C(=O)c1cc(C(F)(F)F)cc(C(F)(F)F)c1 | – | – | – | – | – | – | 13.6 µM (active) | – | – | – | – | 11.9 µM (active) | 32 µM (active) | 13.1 µM (active) | 29.6 µM (active) | 17.5 µM (active) | 12.5 µM (active) | 16.6 µM (active) | 15.9 µM (active) | 24.7 µM (active)
CC(C)(C)c1csc(-c2cc3cc(OCc4ccccc4CC(=O)O)ccc3o2)n1 | – | – | – | inactive | – | – | 12.2 µM (active) | inactive | – | inactive | – | 6.81 µM (active) | 31.1 µM (active) | 6.96 µM (active) | 11.4 µM (active) | – | 5.03 µM (active) | 11.6 µM (active) | – | –
Cc1cc2c(cc1C(F)(F)F)N(C(=O)Nc1ccc(Oc3cccnc3C)nc1)CC2 | inactive | – | inactive | inactive | inactive | – | – | inactive | inactive | inactive | inactive | – | – | 13.1 µM (active) | – | – | – | 11.7 µM (active) | – | –
Oc1ccc2ccccc2c1 | inactive | – | inactive | inactive | inactive | inactive | – | – | inactive | inactive | inactive | – | – | 32.5 µM (active) | – | – | – | – | 20 µM (active) | –
CCN(Cc1cccc(S(=O)(=O)O)c1)c1ccc(C(=C2C=CC(=[N+](CC)Cc3cccc(S(=O)(=O)O)c3)C=C2)c2ccccc2S(=O)(=O)[O-])cc1 | inactive | inactive | inactive | inactive | inactive | inactive | – | inactive | inactive | inactive | inactive | – | – | – | – | – | – | – | – | –
Cc1cccc2ccccc12 | inactive | inactive | inactive | inactive | inactive | inactive | – | inactive | inactive | inactive | inactive | – | – | – | – | – | – | – | – | –
O=c1[nH]sc2ccccc12 | – | – | – | – | – | – | 35 µM (active) | – | – | – | – | 11 µM (active) | 7.17 µM (active) | 28 µM (active) | 32.3 µM (active) | 20 µM (active) | 37.2 µM (active) | 33.6 µM (active) | 8.69 µM (active) | 14.6 µM (active)
CCCCOC(=O)c1ccc(O)cc1 | inactive | inactive | inactive | inactive | inactive | inactive | – | inactive | inactive | inactive | inactive | – | – | – | – | – | – | – | – | –
C[C@]12CC[C@@H]3c4ccc(O)cc4CC[C@H]3[C@@H]1CC[C@H]2O | inactive | inactive | inactive | inactive | inactive | inactive | – | inactive | inactive | inactive | inactive | – | – | – | – | – | – | – | – | –
CC(O)CC(C)(C)O (stereo not given) | inactive | inactive | inactive | inactive | inactive | inactive | – | inactive | inactive | inactive | inactive | – | – | – | – | – | – | – | – | –
CCCCCCCC[Si](OCC)(OCC)OCC | – | – | inactive | inactive | inactive | inactive | – | inactive | inactive | inactive | inactive | – | 21.6 µM (active) | 26.3 µM (active) | – | – | – | – | – | –
CC(C)(C)c1cc(/C=C2\SC(N)=NC2=O)cc(C(C)(C)C)c1O | – | inactive | inactive | inactive | inactive | – | – | – | inactive | inactive | inactive | – | 26.4 µM (active) | – | – | – | – | 3.97 µM (active) | 36.2 µM (active) | –
C[C@]12CC[C@@H]3c4ccc(O)cc4CC[C@H]3[C@@H]1CCC2=O | inactive | inactive | inactive | inactive | inactive | inactive | – | inactive | inactive | inactive | inactive | – | – | – | – | – | – | – | – | –
O=c1c(-c2ccc(O)cc2)coc2cc(O)cc(O)c12 | – | inactive | inactive | inactive | inactive | inactive | – | – | – | – | inactive | 9.33 µM (active) | 20 µM (active) | – | – | – | – | – | 11.1 µM (active) | 20 µM (active)
Cc1ccc(C(C)C)cc1 | inactive | inactive | inactive | inactive | inactive | inactive | – | inactive | inactive | inactive | inactive | – | – | – | – | – | – | – | – | –
CCO[Si](CCCNC(N)=O)(OCC)OCC | inactive | inactive | inactive | inactive | inactive | inactive | – | inactive | inactive | inactive | inactive | – | – | – | – | – | – | – | – | –
COc1cc(C(=O)NC2CCN(C)CC2)ccc1Nc1ncc2c(n1)N(C1CCCC1)CC(F)(F)C(=O)N2C | – | – | – | – | – | – | 5.34 µM (active) | – | – | – | – | 10.6 µM (active) | 7.23 µM (active) | 35.5 µM (active) | 31.8 µM (active) | 18.5 µM (active) | 18.6 µM (active) | 12.6 µM (active) | 8.51 µM (active) | 19.2 µM (active)

From PubChem BioAssay (EPA / NIEHS)
